EBNA-1 inh – blocks EBNA-1 binding to DNA; inhibition, % at 14.8 µM; EBNA-1 DNA binding, fluorescence polarization; actives 0.34% (n = 300,000); in the data active = inhibition above about 28%
PP1 counter – PP1-alpha (human) inhibition in PP5 counter-screen | purified PP1alpha, OMFP fluorescence | actives 0.9% (n = 320,000) | AID 2235 | inhibition, % at 6.7 µM | P62136;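 active = inhibition above the mean inhibition of all tested compounds plus 3 SD, computed separately for each screening campaign, cut at about 15% in these data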
Target sequence (P62136 whole entry, looked up): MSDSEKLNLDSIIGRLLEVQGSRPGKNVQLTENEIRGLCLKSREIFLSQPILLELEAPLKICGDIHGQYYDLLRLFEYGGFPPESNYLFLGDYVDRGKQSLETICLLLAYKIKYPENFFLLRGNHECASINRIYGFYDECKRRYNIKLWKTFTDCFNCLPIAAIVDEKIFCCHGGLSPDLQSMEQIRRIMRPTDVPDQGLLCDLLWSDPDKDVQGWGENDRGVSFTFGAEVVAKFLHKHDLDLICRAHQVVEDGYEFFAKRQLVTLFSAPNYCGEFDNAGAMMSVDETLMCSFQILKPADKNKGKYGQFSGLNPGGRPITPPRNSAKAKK
MsrA act – activators of bovine methionine sulfoxide reductase A | purified bovine MsrA, absorbance read-out | activation, % at 10.6 µM | actives 0.3% (n = 360,000); in the data active = activation above about 7.5%;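 note: 0% = vehicle and 100% = reference activator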
MsrA inh – inhibitors of bovine MsrA | purified bovine MsrA, absorbance read-out | inhibition, % at 15.5 µM | actives 0.75% (n = 360,000);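 note: 0% = vehicle wells with enzyme and 100% = reference inhibitor wells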
ZTA DNA inh – counter-screen for EBNA-1 inhibitors: inhibitors of Epstein-Barr virus ZTA; ZTA-DNA binding, fluorescence polarization; inhibition, % at 11 µM; actives 0.15% (n = 320,000); in the data active = inhibition above about 33%
Target sequence (P03206 whole entry, looked up): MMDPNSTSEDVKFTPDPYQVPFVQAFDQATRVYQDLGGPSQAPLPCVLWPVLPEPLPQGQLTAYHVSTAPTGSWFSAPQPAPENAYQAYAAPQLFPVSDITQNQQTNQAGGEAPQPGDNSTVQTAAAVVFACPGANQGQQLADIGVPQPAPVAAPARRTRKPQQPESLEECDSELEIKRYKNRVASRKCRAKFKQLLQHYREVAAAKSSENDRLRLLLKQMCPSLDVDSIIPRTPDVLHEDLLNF
PP5 inh – inhibitors of human protein phosphatase 5 (PP5); P53041; purified PP5c, OMFP substrate fluorescence; AID 1987; actives 0.18% (n = 320,000); inhibition, % at 6.7 µM;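 active = inhibition above the campaign's mean inhibition across all tested compounds plus 3 SD, cut at about 9.5% in these data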;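 note: 0% = DMSO only and 100% = 100 µM cantharidin control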
MsrA inh confirm – bovine MsrA inhibition, confirmed; inhibition, % at 15.5 µM; actives 41% (n = 2,300); shares compounds with MsrA inh; purified bovine MsrA, absorbance read-out; AID 651822;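 note: coupled to thioredoxin reductase with NADPH and selenocystamine and DMSO as substrate; 0% = vehicle only and 100% = full effect of reference inhibitor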
* hit, by the source's call; . = no result given. Compounds with a hit are over-represented: about 2.3% of the library has one in this group of screens. Cut-off read from the data, not from the text of the source, unless noted: active = inhibition above about 4.5%; inactive = the rest.

SMILES | EBNA-1 inh | PP1 counter | MsrA act | MsrA inh | ZTA DNA inh | PP5 inh | MsrA inh confirm
Cc1onc(C(=O)N2CCC(Cc3ccccc3)CC2)c1[N+](=O)[O-] | -6 | -8 | 0 | 1 | 1 | 1 | .
COC(=O)C1=C(C)N(C)C(=NCc2cc(OC)c(OC)c(OC)c2)NC1c1cccc(C(F)(F)F)c1 (configuration not stated) | . | . | . | 0 | . | . | .
COCCn1c(=NC(=O)/C=C/c2ccccc2Cl)sc2cc(NC(C)=O)ccc21 | -23 | 9 | -4 | 1 | -1 | 0 | .
NC(=O)N/N=C/c1cn(-c2ccccc2)nc1-c1cccs1 | 7 | -1 | -1 | 1 | 10 | 1 | .
Cc1ccc(/C=N/NC(=O)c2cccc([N+](=O)[O-])c2)o1 | 6 | -1 | -3 | 5.2* | 9 | 2 | 4.9*
Cn1cc(/C=C(\NC(=O)c2ccccc2Cl)C(=O)N2CCOCC2)c2ccccc21 | -17 | -1 | -8 | 6.3* | 1 | 2 | 4
COc1ccc(/C=N/NC(=O)c2[nH]c3ccc(Cl)cc3c2-c2ccccc2)c(C(=O)O)c1OC | 8 | 3 | -3 | 5.2* | 10 | -1 | 6.5*
CC(C)C[C@H]1CN([C@@H](Cc2ccccc2)CN2CCC[C@@H]2CN2C(=O)C(=O)NC[C@@H]2Cc2ccc(O)cc2)C(=O)C(=O)N1CC1CCCCC1 | . | . | -7 | 4.8* | . | . | -1
CCOc1ccc(C(=O)Nc2ccc(N3CCCC3)cc2)cc1 | 6 | 8 | -3 | 0 | 8 | 1 | .
O=C(Cn1sc2ccccc2c1=O)NC12CC3CC(CC(C3)C1)C2 | -8 | -2 | -3 | . | -3 | 3 | .
C[C@H](CO)N1C[C@H](C)[C@@H](CN(C)Cc2cccc(O)c2)OCc2cnnn2CCCC1=O | . | . | -6 | 1 | . | . | .
Cc1cc(/C=C(/C#N)c2cccc(F)c2)c(C)n1-c1cccnc1 | 7 | 1 | -4 | 26* | -4 | 2 | 27*
COc1cc(CN(C(=O)c2ccco2)C2CCS(=O)(=O)C2)cc(OC)c1OC (configuration not stated) | 7 | -4 | 3 | -1 | 14 | -1 | .
CCOC(=O)N1CCN(C(=O)C2CCC(=O)N(Cc3cccc(C(F)(F)F)c3)C2)CC1 (configuration not stated) | 4 | 1 | -2 | 1 | 6 | 0 | .
COc1cc(C(=O)Nc2cc(C)ccn2)ccc1OCC(=O)N1CCOCC1 | -11 | 1 | -2 | 0 | 4 | 2 | .
COc1ccc(C2C(C(=O)NCCCN3CCOCC3)c3ccccc3C(=O)N2c2ccc(OC)cc2)cc1 (configuration not stated) | -2 | -3 | -12 | 1 | -14 | -1 | .
Cc1ccc(NC2Sc3ccccc3NC2=O)cc1Cl (configuration not stated) | 3 | 2 | -2 | 1 | 5 | 6 | .
COc1cc(/C=C/C(=O)Nc2ccc(S(=O)(=O)Nc3ncccn3)cc2)ccc1OCC#N | . | . | -5 | 4.9* | . | . | 2
CCC(=O)N1CCc2cc(S(=O)(=O)CCC(=O)Nc3cccc(C)n3)ccc21 | 1 | -4 | -4 | 0 | 6 | 1 | .
CC(=O)Nc1ccccc1-c1nnn(CC(=O)Nc2ccc3c(c2)OCCO3)n1 | 6 | -1 | -6 | -2 | 10 | 1 | .
CC1(c2ccccc2)NC(=O)N(CC(=O)Nc2ccc(N3CCOCC3)cc2N2CCOCC2)C1=O (configuration not stated) | -6 | -5 | -2 | 1 | -21 | 1 | .
CCOC(=O)c1cc2c(ccc3ccccc32)oc1=O | -2 | 0 | -3 | 20* | 1 | 0 | 13*
COc1cc(/C=N/N=C/c2cc(OC)c(O)c(OC)c2)cc(OC)c1O | 4 | 6 | -11 | 6.0* | 4 | 3 | 5.8*
COc1ccc(/C=N\N=C2/SC(CC(=O)O)C(=O)N2c2ccc(O)cc2)cc1OC (configuration not stated) | -3 | 3 | -6 | 5.9* | -14 | -5 | 4.9*
CC(C)OC(=O)CC1C(=O)NCCN1C(=S)NC(=O)c1cccs1 (configuration not stated) | 6 | -2 | -3 | 0 | 2 | 1 | .
SMILES | EBNA-1 inh | PP1 counter | MsrA act | MsrA inh | ZTA DNA inh | PP5 inh | MsrA inh confirm
O=C(O)c1ccc(N(c2ccccc2)c2ccccc2)cc1 | 4 | -1 | -5 | 5.1* | -5 | 2 | 2
CCCCc1noc(-c2c(-c3ccccc3Cl)noc2C)n1 | -2 | -11 | -3 | 2 | 1 | 0 | .
COc1ccc(C(=O)Nc2ccc(C(=O)c3ccccc3)cc2)cc1 | 11 | -2 | -2 | 1 | 10 | -1 | .
Cc1ccc(NC(=O)CSc2nnc(-c3ccccn3)n2N)c(Br)c1 | -3 | -4 | -3 | 0 | 4 | 1 | .
CCOc1ccc(N2CC(C(=O)NCCN3C(=O)S/C(=C/c4cccnc4)C3=O)CC2=O)cc1 (configuration not stated) | . | . | -4 | 5.0* | . | . | 2
Cc1ccc(NC(=O)COC(=O)c2ccccc2F)cc1S(=O)(=O)N1CCCCC1 | . | . | -3 | 0 | . | . | .
CSc1nc2nccc(-c3ccc(Cl)cc3)n2n1 | 0 | -1 | -7 | -1 | -3 | -1 | .
Cc1ccc(S(=O)(=O)NCCNc2ccc([N+](=O)[O-])cc2C(F)(F)F)cc1 | 2 | 1 | -3 | 29* | -6 | 6 | 21*
COc1ccc(C(=O)N/C(=C\c2cn(C)c3ccccc23)C(=O)N2CCOCC2)cc1OC | 5 | -2 | -4 | 4.8* | 13 | -2 | 2
CC(C)Cn1c(N)c(C(=O)CSc2ccccc2)c(=O)n(C)c1=O | -10 | 1 | -1 | 1 | -6 | 2 | .
COc1ccc(C(=O)N/N=C/c2c[nH]c3ccccc23)cc1 | -9 | -6 | -3 | 4 | 9 | 1 | .
CCOC(=O)CSC1=C(C#N)C(=O)NC(c2ccc(OC)cc2)S1 (configuration not stated) | -10 | 0 | -1 | 6.6* | 12 | 1 | 6.3*
O=C(/C=C/c1cccs1)Nc1cccc(NC(=O)/C=C/c2cccs2)n1 | 2 | 7 | -11 | 7.4* | 0 | 2 | 6.0*
O=C(Nc1cccc([N+](=O)[O-])c1)OCc1ccc2c(c1)OCO2 | . | . | . | 0 | . | . | .
Cn1c(=O)n(C)c2cc(/C=C3/SC(=O)N(CC(=O)N4CCOCC4)C3=O)ccc21 | 4 | -3 | -4 | 4.8* | 1 | 1 | 5
O=C(/C=C/c1cccs1)Nc1nccs1 | -5 | 1 | -6 | 6.4* | 12 | -1 | 7.2*
COc1cccc(/C=N/NC(=O)c2cc3c(OC)c(OC)ccc3[nH]2)c1OC | . | . | -6 | 6.3* | . | . | 4.6*
N#CC(c1ccc(O)cc1)N1CCN(C(C#N)c2ccc(O)cc2)CC1 (configuration not stated) | . | . | -5 | 5.0* | . | . | 1

Compound activity from PubChem.
